RmlC RmlD mix: RmlC and RmlD coupled enzyme inhibitors, primary screen, biochemical, 384-well, compound mixtures, retest. RmlC/RmlD coupled enzyme inhibition, 384-well mixture HTS. inhibition, % at 5.5 µM. actives 0.39% (n = 110,000); in the data active = inhibition above about 30%, passing the limit was not always enough; inconclusive = no clear call, values can overlap the other calls
HIV RNase H inh-1: HIV-1 RT RNase H inhibitors, primary screen, biochemical, fluorescence; Gag-Pol polyprotein (Human immunodeficiency virus type 1 group M subtype B (isolate …; RT-RNase H RNA/DNA duplex cleavage; inhibition, % at 10 µM; actives 1.9% (n = 65,000); AID 565, 2006; in the data active = inhibition above about 50%
HIV RNase H inh-2: HIV-1 RT RNase H inhibitors, retest, confirmation, biochemical; AID 651, 2007; shares compounds with HIV RNase H inh-1; actives 39% (n = 1,000); Recombinant RT RNase H, fluorescent RNA/DNA duplex cleavage; inhibition, % at 10 µM; in the data active = inhibition above about 48%; inconclusive = no clear call, values can overlap the other calls
Active calls of the source: *; ? = inconclusive; / = not tested or not shown. This excerpt belongs to a sample that is enriched for hits.

SMILES | RmlC RmlD mix | HIV RNase H inh-1 | HIV RNase H inh-2
COC(=O)c1c(NC(=O)c2ccc(Br)o2)sc(C)c1C | -32.3 | 74.3* | 0.9
C=CCSc1nc(C)cc(/C=C\c2ccccc2)c1C#N | -18.9 | / | /
CCOC(=O)c1c(N)sc2c1CCCC2 | 0.6 | 85.4* | -1.4
N#Cc1c(N)sc(=S)c2c1CCCCC2 | -10.1 | 57.9* | 9.1
COc1ccc(NC(=O)c2cc3n(n2)C(C(F)(F)F)CC(c2ccco2)N3)cc1 (configuration not stated) | -2.7 | 6.1 | /
CCCCOCCCn1c(N)c(C(=O)OC(C)COC)c2nc3ccccc3nc21 (configuration not stated) | 30.3 | 7.2 | /
O=C(O)c1ccc2c(c1)C(=O)N(C(Cc1ccccc1)C(=O)O)C2=O (configuration not stated) | 7.7 | -7.0 | /
CCCSC1=C(C#N)C(c2cc(OC)ccc2OC)CC(=O)N1 (configuration not stated) | 12.1 | -45.1 | /
c1csc(-c2nn3c(C4COc5ccccc5O4)nnc3s2)c1 (configuration not stated) | 10.3 | 91.0* | 62.0*
Cc1ccc(C(=C2C3C=CC2C2C(=O)NC(=O)C32)c2ccc(C)cc2)cc1 (configuration not stated) | -0.1 | / | /
C#CCOCCOCCOCCNc1nc(N2CCN(C(=O)[C@H]([C@@H](C)CC)n3cc([C@@H](N)CC(C)C)nn3)CC2)nc(N2CCN(C(=O)[C@H]([C@@H](C)CC)n3cc([C@@H](N)CC(C)C)nn3)CC2)n1 | -11.0 | / | /
COc1ccc(N2CSC3=C(C#N)C(c4cc(OC)c(OC)cc4OC)CC(=O)N3C2)c(OC)c1 (configuration not stated) | 6.9 | 86.2* | 72.6*
CCN(CC)C(=O)CSc1nc2ccccc2c(=O)n1CCC(=O)NCc1ccc(F)cc1 | 9.2 | -1.0 | /
COc1ccc(C)c2sc(N3CCCC3)nc12 | 14.9 | -17.4 | /
CCCCOc1ccccc1NC(=O)CC1Nc2ccccc2NC1=O (configuration not stated) | -6.2 | 68.8* | /
CCOc1ccc(S(=O)(=O)Nc2nc3ccc(OC)cc3s2)cc1 | -20.3 | / | /
O=C1C(Cl)=C(N2CCN(Cc3ccccc3)CC2)C(=O)N1c1ccccc1 | -5.8 | 85.2* | -2.8
O=C(CCSCCC(=O)NCc1ccco1)NCc1ccco1 | 9.9 | 76.8* | 46.7*
COc1cccc(-c2csc(N3CCN(C(=O)NC45CC6CC(CC(C6)C4)C5)CC3)n2)c1 | 4.4 | / | /
Cc1cc(C2C(C#N)=C(N)SC(N)=C2C#N)c(C)s1 | / | 44.6 | /
C=C1/C(=C\C=C2/CCC[C@]3(C)[C@@H]([C@H](C)/C=C/[C@@H](O)C4CC4)CC[C@@H]23)C[C@@H](O)C[C@@H]1O | -9.5 | / | /
O=C1[C@H]2[C@@H](C(=O)N1c1cccc3ccccc13)C1(C(=O)c3ccccc3C1=O)N1CCC[C@@H]21 | -2.9 | / | /
CCSC1=NC2(CCCCC2)Nc2sc3c(c21)CCCC3 | 7.7 | / | /
COc1ccc(OC)c(S(=O)(=O)Nc2ccc(O)c3ccccc23)c1 | -10.9 | 82.8* | ?
Cc1c(Cc2ccccc2)sc(NC(=O)Cc2ccccc2)c1C(N)=O | 2.3 | / | /
SMILES | RmlC RmlD mix | HIV RNase H inh-1 | HIV RNase H inh-2
C=CCOC(=O)C(=O)/C=C/c1ccc2c(c1)Cc1ccccc1-2 | 14.4 | / | /
O=C(Cn1c(=O)oc2ccccc21)Nc1nc(-c2ccccc2)cs1 | -15.3 | / | /
CCCN(CCC)S(=O)(=O)c1ccc(C(=O)Nc2nnc(-c3cc(OC)cc(OC)c3)o2)cc1 | / | 53.4* | -10.7
N#CC1=C2SCN(Cc3ccco3)CN2C(=O)CC1c1ccccc1F (configuration not stated) | -12.9 | / | /
CCCCCC(=O)Nc1cccc(C2=NOC3(C2)C[C@H](C(N)=O)N(C(=O)c2ccccc2C(=O)c2ccccc2)C3)c1 (some centres not stated) | 9.1 | / | /
Cc1cc2oc(=O)cc(CN3CCC(C)CC3)c2c(C)c1Cl | 6.5 | -6.7 | /
Cc1ccc(-n2c(C)cc(/C=c3/sc4nc5ccccc5n4c3=O)c2C)cc1 | 10.2 | / | /
CC(C(=O)N1CCCc2ccccc21)N1C(=O)c2ccccc2C1=O (configuration not stated) | -10.8 | / | /
Cn1cnnc1SCC(=O)Nc1sc2c(c1C(N)=O)CCC2 | 1.7 | 75.4* | 11.0
CCOC(=O)c1sc2nc(N3CCOCC3)c3c(c2c1N)CCCC3 | -183.9 | -3.0 | /
NC(=O)c1sc2nc(-c3ccco3)ccc2c1N | 2.5 | / | /
COc1cc(C(=O)n2nc(C)cc2C)ccc1O | -27.1 | / | /
CC(=O)Nc1nc(=S)ss1 | 2.6 | 64.2* | 39.1
CCO[C@H]1OC(C(=O)Nc2ccccc2)=C[C@@H](c2ccc(C(F)(F)F)cc2)[C@@H]1CCCO | -4.4 | / | /
CCOC(=O)C1=C(C)NC(SCC(=O)OC)=C(C#N)C1c1ccc(C(=O)OC)cc1 (configuration not stated) | 102.5 | 80.4* | 36.8
Fc1ccccc1CSc1nc2ncccc2[nH]1 | 6.8 | 87.6* | 60.4*
CCc1ccc(NC(=O)c2ccc3c(c2)C(=O)N(Cc2ccco2)C3=O)cc1 | 5.5 | 43.2 | /
Cc1cc(C(=O)CN2C(=O)c3cccc(N)c3C2=O)c(C)n1Cc1cccs1 | 9.2 | / | /
Cc1cccc(N2CCN(S(=O)(=O)c3ccc4c(c3)n(C)c(=O)c(=O)n4C)CC2C)c1 (configuration not stated) | 3.2 | 56.8* | ?
O=C1CCCC(O)=C1C(C#Cc1ccccc1)C1=C(O)CCCC1=O | -12.8 | 82.5* | 77.8*
Clc1ss/c(=N\c2ccccn2)c1Cl | -9.3 | 67.8* | 41.1
O=c1/c(=C\c2cccn2-c2ccccc2)sc2nc3ccccc3n12 | -1.4 | 89.4* | 60.7*
Cc1ccc(S(=O)(=O)Nc2cc(Cl)c(O)cc2C)cc1 | -15.2 | / | /
O=C1c2ccccc2C(=O)N1c1ccc(-c2nc3ccccc3o2)cc1 | 28.8 | 13.2 | /
CCCC(=O)Nc1ccc(N2CCN(CC)CC2)c(Cl)c1 | 5.7 | 80.8* | 6.7
SMILES | RmlC RmlD mix | HIV RNase H inh-1 | HIV RNase H inh-2
Cc1ccc(-n2c(=O)[nH]c3c(C(N)=O)nc(CC(C)C)nc32)cc1 | -9.0 | 1.4 | /
CC(C)CCn1nnnc1C(C(C)C)N1CCC(C(N)=O)CC1 (configuration not stated) | 21.8 | / | /
Nc1c(C(=O)NCC2CCCO2)sc(=S)n1-c1ccccc1 (configuration not stated) | -2.6 | 83.9* | ?
CC(C)(C)CC(C)(C)NC(=O)CSCC(=O)Nc1ccc2ccccc2c1 | 2.3 | / | /
COC(=O)Nc1ccc(S(=O)(=O)NCCO)cc1 | 10.1 | / | /
N#Cc1cc2c(nc1SCC(N)=O)CCCCC2 | -8.1 | / | /
COc1cccc(C(=O)Nc2ccc(-c3nc4ccccc4o3)c(O)c2)c1 | -159.6 | 66.1* | 24.1
CC1=C(C(=O)OCc2ccccc2)C(c2ccccc2OS(=O)(=O)c2ccc([N+](=O)[O-])cc2)NC(=O)N1CCCC(=O)O (configuration not stated) | 3.8 | / | /
CC1(C)C(=O)NCCN1C(=O)CCC(=O)O | -13.6 | / | /

High-throughput results: PubChem BioAssay, several laboratories
